# Test results as given in PubChem BioAssay (NCATS).
# Inconclusive results are not listed. Where a call stands in place of a potency, no number is given. Activity calls are given as the source filed them. The call rests on the fitted dose curve; in most records, active means well fitted curve in the direction sought with a large enough effect; inconclusive means small, poorly fitted or top-dose-only effect, or another doubt; inactive means no such curve, though single readings can be large; an effect the other way counts as inactive or inconclusive.
# Tests used:
# [1] = qHTS to identify inhibitors of the type 1 interferon - major histocompatibility complex class I in skeletal muscle: primary screen against the NCATS Mechanism Interrogation Plate v5.0 (MIPE) Libary (AID 1347411); further: nearly all actives have a fitted effect of over 65% in size; further: potency means the concentration at half of the fitted maximal effect
# In short: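 HLA-B HiBit myoblasts, dexamethasone-free medium + 4 ng/ml IFN-b, 24 h compound, 11-pt 1:3 from 46 uM final. Readout: Nano-Glo HiBiT lytic luminescence after 10 min lysis, RT.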
# [2] = biological target: Protein phosphatase 1D (Homo sapiens) (UniProt O15297); assay: RapidFire Mass Spectrometry qHTS Assay for Modulators of WT P53-Induced Phosphatase 1 (WIP1) (AID 1347424);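 further: amount of dephosphorylated VEPPL-S-QETFS peptide product formed by WIP1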; further: potency means the concentration at half of the fitted maximal effect
# Sequence of Protein phosphatase 1D (Homo sapiens) (O15297 whole entry, looked up): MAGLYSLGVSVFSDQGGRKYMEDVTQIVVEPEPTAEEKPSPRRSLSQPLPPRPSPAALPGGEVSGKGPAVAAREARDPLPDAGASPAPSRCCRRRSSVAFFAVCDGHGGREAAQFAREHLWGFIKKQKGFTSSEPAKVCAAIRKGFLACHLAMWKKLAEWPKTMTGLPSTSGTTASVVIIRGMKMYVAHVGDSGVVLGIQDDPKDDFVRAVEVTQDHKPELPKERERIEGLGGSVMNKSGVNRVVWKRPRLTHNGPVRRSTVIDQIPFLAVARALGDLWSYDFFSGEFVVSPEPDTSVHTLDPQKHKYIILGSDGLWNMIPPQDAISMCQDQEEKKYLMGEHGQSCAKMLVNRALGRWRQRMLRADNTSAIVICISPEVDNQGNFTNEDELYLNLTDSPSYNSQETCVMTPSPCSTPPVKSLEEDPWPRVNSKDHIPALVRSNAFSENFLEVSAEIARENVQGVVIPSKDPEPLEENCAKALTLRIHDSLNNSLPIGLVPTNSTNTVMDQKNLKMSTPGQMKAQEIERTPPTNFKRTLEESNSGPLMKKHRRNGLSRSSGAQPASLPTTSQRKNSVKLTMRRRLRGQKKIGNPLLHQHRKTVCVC
# In short: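 RapidFire mass spectrometry measured dephosphorylated peptide after 5 min room-temperature reaction of 2 uM VEPPL-pS-QETFS with 10 nM WIP1 (50 mM Tris-HCl pH 7.5, 30 mM MgCl2, 0.1 mM EGTA, BSA), following 1 hr compound preincubation; 1 uM isotope-labelled product standard.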
# [3] = biological target: Protein phosphatase 1D (Homo sapiens) (UniProt O15297); assay: Rhodamine-PBP qHTS Assay for Modulators of WT P53-Induced Phosphatase 1 (WIP1) (AID 1347425)
# In short: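 The read-out is the change in Rhodamine-PBP fluorescence (f1 - f0, ex 525/em 598 nm) as Pi is released, read each minute for 11 min. Final reaction: 5 nM WIP1, 10 uM phosphopeptide VEPPL-pS-QETFS, 10 uM Rh-PBP, 50 mM Tris-HCl pH 7.5, 30 mM MgCl2. Compound was preincubated with enzyme for 1 hour at room temperature.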
# [4] = biological target: Calcium and integrin-binding protein 1 (Homo sapiens) (UniProt Q99828); assay: Primary qHTS for Identification of Calcium Integrin Binding Protein 1 (CIB1) Competitor (AID 1508620); further: potency means the concentration at half of the fitted maximal effect
# Sequence of Calcium and integrin-binding protein 1 (Homo sapiens) (Q99828 whole entry, looked up): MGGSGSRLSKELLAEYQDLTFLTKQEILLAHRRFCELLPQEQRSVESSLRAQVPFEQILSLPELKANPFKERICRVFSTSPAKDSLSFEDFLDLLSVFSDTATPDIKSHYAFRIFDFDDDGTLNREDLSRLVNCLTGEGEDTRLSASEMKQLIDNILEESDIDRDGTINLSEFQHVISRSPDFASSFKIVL
# In short: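 CIB1-GST (1 uM final) and compound incubated 15 min at room temperature before adding FITC-alphaIIb peptide tracer (100 nM final). Competition for binding read by fluorescence polarization (ex 480, em 540) after another 15 min at room temperature.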
# [5] = Primary qHTS for inhibitors of La Crosse Virus (LACV) - induced cell death in SH-SY5Y cells (AID 1508616);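 further: top concentration of the series differs between compounds; higher means more rescue of cells from virus-induced death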
# In short: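 Cytopathicity rescue screen: compounds pinned onto SH-SY5Y cells, which are then infected with LACV (MOI 0.01) and held 6 days at 37C. Percent activity is scaled between infected DMSO control and uninfected DMSO control.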
# [6] = qHTS for inhibitors of adenylyl cyclases using a fission yeast platform: a pilot screen against the NCATS LOPAC library (AID 1347410)
# In short: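 Inhibition of GNAS-stimulated AC9 activity in S. pombe was inferred from derepression of a PKA-repressed fbp1-GFP reporter, measured as cytometric fluorescence after 18 h at 30C with compounds at up to 57 µM.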
# [7] = Validation qHTS assay for inhibitors of Activation Induced Cytidine Deaminase (AID): UDG Counterscreen signal (AID 1347427)
# In short: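 Fluorescence at 560 nm excitation, 665 nm emission reports UDG signal after 250 mM NaOH (2x) addition and 30 min. Enzymes (AID 1 uM, UDG 2 U/mL, at 4/3x) preincubated 10 min with compound, then 4 h with 4x 250 nM DJC20/DJC23 substrate at room temperature.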
# [8] = biological target: Single-stranded DNA cytosine deaminase (Homo sapiens) (UniProt Q9GZX7); assay: Validation qHTS assay for inhibitors of Activation Induced Cytidine Deaminase (AID): AID signal (AID 1347429)
# Sequence of Single-stranded DNA cytosine deaminase (Homo sapiens) (Q9GZX7 whole entry, looked up): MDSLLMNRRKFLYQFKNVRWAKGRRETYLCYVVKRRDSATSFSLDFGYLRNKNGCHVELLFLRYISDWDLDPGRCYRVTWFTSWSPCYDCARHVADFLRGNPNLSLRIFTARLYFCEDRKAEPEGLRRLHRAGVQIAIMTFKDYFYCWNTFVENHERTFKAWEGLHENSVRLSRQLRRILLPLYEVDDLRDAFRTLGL
# In short: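 AID+UDG coupled FRET deamination; cpds up to 114 uM final; DJC20/DJC23 substrate, 4 hr RT; NaOH stop, 30 min RT; read Ex 540/Em 590.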
# [9] = biological target: Calcium and integrin-binding protein 1 (Homo sapiens) (UniProt Q99828); assay: Validation qHTS for Identification of Calcium Integrin Binding protein 1 (CIB1) Competitor (AID 1508618)
# In short: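 CIB1-GST (1 uM final) incubated 15 min at room temperature with compounds (up to 114 uM), then FITC-labelled alphaIIb peptide (100 nM) added. FP read (Ex 480/Em 540) after 15 min, pH 7.4 buffer containing 5 mM CaCl2.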
# [10] = biological target: Calcium and integrin-binding protein 1 (Homo sapiens) (UniProt Q99828); assay: Confirmatory qHTS for Identification of Calcium Integrin Binding Protein 1 (CIB1) Competitor (AID 1508617); further: nearly all actives have a fitted effect of over 65% in size
# In short: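 Compounds at up to 114 uM final met 1 uM GST-tagged CIB1 for 15 min at room temperature (HEPES pH 7.4, 5 mM CaCl2). FITC-labelled alphaIIb peptide, 100 nM, added; polarization read after 15 min more.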
smiles,measurement,setting,value
CCCCCN=C(N)N/N=C/c1c[nH]c2ccc(OC)cc12,Potency,[1],6.58 µM (active)
same,Potency,[2],inactive
same,outcome,[3],inactive
same,Potency,[4],inactive
CC(=O)OCC(=O)[C@H]1CC[C@H]2[C@@H]3CCC4=CC(=O)CC[C@]4(C)[C@H]3CC[C@]12C,Potency,[2],inactive
same,outcome,[3],inactive
same,outcome,[5],inactive
same,Potency,[4],inactive
NC(N)=NCc1cccc(I)c1,outcome,[6],inactive
same,outcome,[7],inactive
same,outcome,[8],inactive
same,outcome,[5],inactive
same,outcome,[9],inactive
O=C1[C@H](CC[C@H](O)c2ccc(F)cc2)[C@@H](c2ccc(O)cc2)N1c1ccc(F)cc1,Potency,[1],inactive
same,Potency,[2],inactive
same,outcome,[3],inactive
same,outcome,[5],inactive
same,Potency,[4],inactive
C[C@H]1[C@H]2CC[C@H]3[C@@H]4CC=C5C[C@@H](N(C)C)CC[C@]5(C)[C@H]4CC[C@]23CN1C,Potency,[2],inactive
same,outcome,[3],inactive
same,outcome,[5],inactive
Cc1ccc(-c2ncc(Cl)cc2-c2ccc(S(C)(=O)=O)cc2)cn1,Potency,[1],inactive
same,Potency,[2],inactive
same,outcome,[3],inactive
same,outcome,[5],inactive
same,Potency,[4],inactive
C#C[C@]1(O)CC[C@H]2[C@@H]3[C@H](C)CC4=C(CCC(=O)C4)[C@H]3CC[C@@]21C,Potency,[1],inactive
same,Potency,[2],inactive
same,outcome,[3],inactive
same,outcome,[5],inactive
same,Potency,[4],inactive
CCCCCCCCCCCCCCCC(=O)O,Potency,[2],inactive
same,outcome,[3],inactive
same,outcome,[5],inactive
CN1CCN(CCC(=O)N2c3ccccc3Sc3ccc(C(F)(F)F)cc32)CC1,Potency,[2],inactive
same,outcome,[3],inactive
CCCCCCCCCCCCCCC[C@H](O)[C@@H](N)CO,Potency,[2],inactive
same,outcome,[3],inactive
C=C[C@H]1CN2CC[C@H]1C[C@H]2[C@H](O)c1ccnc2ccc(OC)cc12,Potency,[2],inactive
same,outcome,[3],inactive
same,outcome,[5],inactive
CC(=O)Nc1ccc(OCC(O)CNC(C)C)cc1 (stereo not given),Potency,[2],inactive
same,outcome,[3],inactive
same,outcome,[5],inactive
CCOC(=O)[C@H](CCc1ccccc1)N[C@@H](C)C(=O)N1[C@H](C(=O)O)C[C@@H]2CCC[C@@H]21,Potency,[1],inactive
same,Potency,[2],inactive
same,outcome,[3],inactive
same,outcome,[5],inactive
same,Potency,[4],inactive
CCOC(=O)[C@H](CCc1ccccc1)N[C@@H](C)C(=O)N1[C@H](C(=O)O)C[C@H]2CCCC[C@@H]21,outcome,[6],inactive
same,outcome,[7],inactive
same,outcome,[8],inactive
same,outcome,[5],inactive
same,outcome,[9],inactive
C#C[C@]1(O)CC[C@H]2[C@@H]3CCC4=CC(=O)CC[C@@H]4[C@H]3CC[C@@]21CC,Potency,[1],inactive
same,Potency,[2],inactive
same,outcome,[3],inactive
same,outcome,[5],inactive
same,Potency,[4],inactive
CC(=O)O[C@H]1C[C@@H]2CC[C@@H]3[C@H](CC[C@@]4(C)[C@H]3C[C@H]([N+]3(C)CCCCC3)[C@@H]4OC(C)=O)[C@@]2(C)C[C@@H]1N1CCCCC1,Potency,[1],inactive
same,Potency,[2],inactive
same,outcome,[3],inactive
same,outcome,[5],inactive
same,Potency,[4],inactive
CCOc1ccc(NC(C)=O)cc1,Potency,[2],inactive
same,outcome,[3],inactive
C=C[C@H]1CN2CC[C@H]1C[C@@H]2[C@@H](O)c1ccnc2ccc(OC)cc12,Potency,[2],inactive
same,outcome,[3],inactive
same,outcome,[5],inactive
CN1CCc2cccc3c2[C@H]1Cc1ccc(O)c(O)c1-3,Potency,[2],inactive
same,outcome,[3],inactive
same,outcome,[5],inactive
same,Potency,[10],inactive
CCCCCCCCCCCCCC[N+](C)(C)Cc1ccccc1,Potency,[2],inactive
same,outcome,[3],inactive
same,outcome,[5],inactive
same,Potency,[4],inactive
Clc1cccc(C(c2ccc3nc[nH]c3c2)n2ccnc2)c1 (stereo not given),Potency,[1],inactive
same,Potency,[2],inactive
same,outcome,[3],inactive
same,outcome,[5],inactive
same,Potency,[4],inactive
COc1cc([C@H]2Oc3cc([C@H]4Oc5cc(O)cc(O)c5C(=O)[C@@H]4O)ccc3O[C@@H]2CO)ccc1O,Potency,[1],inactive
same,Potency,[2],inactive
same,outcome,[3],inactive
same,outcome,[5],inactive
same,Potency,[10],inactive
same,Potency,[4],35.5 µM (active)
O=c1[nH]c(=O)n([C@H]2C[C@H](O)[C@@H](CO)O2)cc1F,Potency,[1],inactive
same,Potency,[2],inactive
same,outcome,[3],inactive
same,Potency,[4],inactive
CC(C)(C)NC[C@H](O)COc1nsnc1N1CCOCC1,outcome,[6],inactive
same,Potency,[2],inactive
same,outcome,[3],inactive
same,outcome,[7],inactive
same,outcome,[8],inactive
same,outcome,[9],inactive
same,Potency,[4],inactive
O=C(O)CCc1nc2ccccc2[nH]1,Potency,[2],inactive
same,outcome,[3],inactive
same,outcome,[5],inactive
same,Potency,[4],inactive
CC(=O)O[C@]1(C(C)=O)CC[C@H]2[C@@H]3C=C(C)C4=CC(=O)CC[C@]4(C)[C@H]3CC[C@@]21C,Potency,[1],inactive
same,Potency,[2],inactive
same,outcome,[3],inactive
same,outcome,[5],inactive
CCc1oc2ccccc2c1C(=O)c1cc(Br)c(O)c(Br)c1,Potency,[2],6.31 µM (active)
CCCCN=C(N)N=C(N)N,Potency,[2],inactive
same,outcome,[3],inactive
same,outcome,[5],inactive
O=C(N/N=C/c1ccc([N+](=O)[O-])o1)c1ccc(O)cc1,Potency,[2],inactive
same,outcome,[3],inactive
same,outcome,[5],inactive
CN=C(N)NCCC[C@H](N)C(=O)O,outcome,[6],inactive
same,outcome,[7],inactive
same,outcome,[8],inactive
same,outcome,[5],inactive
same,outcome,[9],inactive
COc1ccc(CCN(C)CCCN2CCc3cc(OC)c(OC)cc3CC2=O)cc1OC,Potency,[2],inactive
same,outcome,[3],inactive
same,outcome,[5],inactive
same,Potency,[4],inactive
COc1ccccc1N1CCN(CCCCNC(=O)c2ccc(-c3ccc(C(C)=O)cc3)cc2)CC1,Potency,[2],inactive
same,outcome,[3],inactive
same,outcome,[5],inactive
same,Potency,[4],inactive
CC(C)Cc1ccc(CC(=O)O)cc1,Potency,[2],inactive
same,outcome,[3],inactive
same,outcome,[5],inactive
same,Potency,[4],inactive
COc1ccc(C(=O)c2ccccc2O)c(O)c1,Potency,[2],inactive
same,outcome,[3],inactive
same,outcome,[5],inactive
C#C[C@]1(O)CC[C@H]2[C@@H]3CCc4cc(OC)ccc4[C@H]3CC[C@@]21C,Potency,[1],inactive
same,outcome,[3],inactive
same,outcome,[5],inactive
same,Potency,[4],inactive
Nc1nc(Cl)nc2c1ncn2[C@@H]1O[C@H](CO)[C@@H](O)[C@@H]1F,Potency,[1],inactive
same,outcome,[3],inactive
same,Potency,[4],inactive
CN1CCN(C2=Nc3ccccc3Sc3ccc(Cl)cc32)CC1,Potency,[2],inactive
same,outcome,[3],inactive
same,outcome,[5],inactive
same,Potency,[4],inactive
